Records with an inconclusive call do not appear. Entries that show only a call come without a potency. A number with no mark means an inactive call. Calls of active or inactive are those of the source. Calls come from the whole dose curve; as a rule, active = well fitted cell-killing curve with a large enough effect; inconclusive = small, poorly fitted or top-dose-only effect, or effect the other way; inactive = no such curve, though single readings can be large or run the other way.
Key:
[1] = Viability qHTS for spleen associated tyrosine kinase inhibitor (SYKi) naive MV4-11 cells (AID 1963823); note: nearly all actives have a fitted effect of over 40% in size
Method in brief: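 Compounds were dispensed acoustically onto plates, MV4-11 cells (SYKi-naive) added at 500 per well, and plates incubated 72 hr at 37 C. CellTiter-Glo was added and luminescence measured after 10 min.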

[2] = Viability qHTS for spleen associated tyrosine kinase inhibitor (SYKi) drug resistant MV4-11 cells (AID 1963824); note: nearly all actives have a fitted effect of over 35% in size
Method in brief: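 CellTiter-Glo luminescence, read 10 min after reagent addition, reports viability after a 72 hr compound exposure. Cells are an MV4-11 line made resistant to SYK inhibition, seeded at 500 per well onto compound-containing plates.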
Potency is the fitted concentration of half-maximal effect.

COC(=O)C1=COC(OC2OC(CO)C(O)C(O)C2O)C2C(COC(=O)/C=C/c3ccc(O)cc3)C(O)C(O)C12 (stereo not given)
Potency [1]: inactive | Potency [2]: inactive

CN1[C@@H]2CC[C@H]1CC(OC(=O)C(CO)c1ccccc1)C2 (stereo not given in full)
Potency [1]: inactive | Potency [2]: inactive

CC(c1c[nH]c2ccccc12)C(O)C(=O)O (stereo not given)
Potency [1]: inactive | Potency [2]: inactive

C=C1C(=O)OC2/C=C(\COC(C)=O)CC/C=C(\C=O)CC(OC(=O)C(C)CC)C12 (stereo not given)
Potency [1]: 1590 nM (active) | Potency [2]: 1120 nM (active)

C[C@@H]1CCC2C(C)(C)[C@H](O)CC[C@]2(C)[C@@]12Cc1c(O)cc3c(c1O2)CNC3=O (stereo not given in full)
Potency [1]: inactive | Potency [2]: inactive

CC(=O)O[C@]1(C(C)=O)CC[C@H]2[C@@H]3CCC4=CC(=O)CCC4=C3[C@@H](c3ccc(N(C)C)cc3)C[C@@]21C
Potency [1]: 25900 nM (active) | Potency [2]: 20600 nM (active)

C/C(=C\CCC(C)C1=CCC2(C)OC3=C(CC12)C(=O)C(O)CC3)CO (stereo not given)
Potency [1]: inactive | Potency [2]: inactive

CCC[C@@H]1C[C@@H](C(=O)N[C@@H]([C@H]2O[C@H](SC)[C@H](OP(=O)(O)O)[C@@H](O)[C@H]2O)[C@H](C)Cl)N(C)C1
Potency [1]: inactive | Potency [2]: inactive

Fc1ccc(-c2nc(C3CCNCC3)sc2-c2ccnc(NC3CC3)n2)cc1
Potency [1]: 10300 nM (active) | Potency [2]: 11600 nM (active)

CC(O)(C(=O)O)C1CCC2(C)C1CCC1(C)C2CCC2C3(C)CCC(O)C(C)(COC4OC(CO)C(O)C(O)C4O)C3CCC21C (stereo not given)
Potency [1]: inactive | Potency [2]: inactive

CC(C)(C#N)c1ccc(N2C(=O)OCc3cnc4ccc(-c5cnc6ccccc6c5)cc4c32)cc1
Potency [1]: 1030 nM (active) | Potency [2]: 1460 nM (active)

C=C[C@H]1[C@H](O[C@@H]2O[C@H](CO[C@@H]3OC[C@](O)(CO)[C@H]3O)[C@@H](O)[C@H](O)[C@H]2O)OC=C2C(=O)OCC[C@H]21
Potency [1]: inactive | Potency [2]: inactive

CCCCCCOc1cc2c(cc1N(C)c1ncc(C(=O)O)cn1)C(C)(C)CCC2(C)C
Potency [1]: 23100 nM (active) | Potency [2]: 6510 nM (active)

CC(=O)[C@@H]1C[C@H](C(C)(C)O[C@@H]2O[C@H](CO)[C@@H](O)[C@H](O)[C@H]2O)CC[C@@]2(CO)OC(=O)C[C@@H]12
Potency [1]: inactive | Potency [2]: inactive

CC(=O)O[C@@H]1C[C@@H](OC(C)=O)C(C)(C)/C=C/[C@H](C)[C@H](OC(C)=O)[C@@]2(O)C[C@H](C)[C@H](OC(=O)c3ccccc3)[C@@H]2/C=C/1C
Potency [1]: 968 nM (active) | Potency [2]: 2730 nM (active)

C[C@@H]1O[C@@H](O[C@H]2[C@H](OC(=O)[C@]34CCC(C)(C)C[C@H]3C3=CCC5[C@@]6(C)C[C@H](O)[C@H](O[C@@H]7O[C@H](CO[C@@H]8OC[C@H](O)[C@H](O)[C@H]8O)[C@@H](O)[C@H](O)[C@H]7O)C(C)(C)C6CC[C@@]5(C)[C@]3(C)C[C@H]4O)OC[C@@H](O)[C@@H]2O)[C@H](O)[C@H](O[C@@H]2OC[C@](O)(CO)[C@H]2O)[C@H]1O[C@@H]1OC[C@H](O)[C@H](O[C@@H]2OC[C@@H](O)[C@H](O)[C@H]2O)[C@H]1O (stereo not given in full)
viability (% of control) [1]: 72% [at 9.25 µM] | viability, % of control [2]: 85% [at 9.25 µM]

C[C@@H]1O[C@@H](OC2C(O[C@H]3[C@H](O[C@H]4CC[C@@]5(C)C(CC[C@]6(C)C5CC=C5C7CC(C)(C)CC(O)[C@]7(C)CC[C@]56C)C4(C)C)O[C@H](C(=O)O)[C@@H](O)[C@@H]3O)OC(CO)C(O)C2O)[C@H](O)[C@H](O)[C@H]1O (stereo not given in full)
viability (% of control) [1]: 84.2% [at 9.25 µM] | viability, % of control [2]: 97.3% [at 9.25 µM]

CC1CCC2(C=O)C(CO)=CCCC2C1(C)CC(=O)O (stereo not given)
Potency [1]: inactive | Potency [2]: inactive

C=C1C(=O)O[C@@H]2C[C@@]3(C)CCCC(=C)[C@]3(O)C[C@H]12
Potency [1]: 5800 nM (active) | Potency [2]: 2590 nM (active)

Nc1ccc(S(=O)(=O)Nc2nccs2)cc1
Potency [1]: inactive | Potency [2]: inactive

CO[C@H]1[C@@H](O)[C@H](O[C@H]2CC[C@@]3(C)C(CCC4C3CC[C@]35COC6(COC(=O)C6)C3CCC45O)C2)O[C@@H](C)[C@@H]1OC1OC(CO)C(OC2OC(CO)C(O)C(O)C2O)C(O)C1O (stereo not given in full)
Potency [1]: 1230 nM (active) | Potency [2]: 1100 nM (active)

CC1CC(=O)[C@]2(O)C(C(=O)OCCc3ccc(O)c(O)c3)=CO[C@@H](O[C@@H]3O[C@H](CO)[C@@H](O)[C@H](O)[C@H]3O)[C@H]12 (stereo not given in full)
Potency [1]: inactive | Potency [2]: inactive

C=CC(C)(C)c1[nH]c2ccccc2c1C[C@@H]1NC(=O)[C@H](Cc2c[nH]c3ccccc23)NC1=O
Potency [1]: inactive | Potency [2]: 252 nM (active)

CCN(CC)CC1CCN(c2ncc3ncnc(Nc4ccc(F)c(Cl)c4)c3n2)CC1
Potency [1]: 2910 nM (active) | Potency [2]: 2910 nM (active)

COc1cc(C(O)C2COC(c3ccc(OC4OC(CO)C(O)C(O)C4O)c(OC)c3)C2CO)ccc1O (stereo not given)
Potency [1]: 4470 nM (active) | Potency [2]: inactive

COC(=O)C1=CO[C@@H](O[C@@H]2O[C@H](CO)[C@@H](O)[C@H](O)[C@H]2O)[C@@H]2[C@@](C)(O)[C@@H](OC(=O)/C=C/c3ccc(O)cc3)C[C@]12O
Potency [1]: inactive | Potency [2]: inactive

COC(=O)[C@@]1(O)C=CC[C@@H]2[C@@]3(C)C[C@@H](c4ccoc4)OC(=O)[C@H]3CC[C@]21C
Potency [1]: inactive | Potency [2]: inactive

CCC1=CC2CN(C1)Cc1c([nH]c3ccccc13)[C@@](C(=O)OC)(c1cc3c(cc1OC)N(C)[C@H]1[C@@](O)(C(=O)OC)[C@H](OC(C)=O)[C@]4(CC)C=CCN5CC[C@]31[C@@H]54)C2 (stereo not given in full)
Potency [1]: 25.2 nM (active) | Potency [2]: 12.6 nM (active)

COc1cc(/C=C2\CCCN([C@@H](C)c3ccc(F)cc3)C2=O)ccc1-n1cnc(C)c1
Potency [1]: 9200 nM (active) | Potency [2]: 5170 nM (active)

O=C(Nc1ccc(S(=O)(=O)Nc2ccccc2Cl)c(Cl)c1)c1ccccn1
Potency [1]: inactive | Potency [2]: 20600 nM (active)

CC1OC(O[C@@H]2[C@@H](O)[C@H](OC(=O)[C@]34CCC(C)(C)C[C@H]3C3=CCC5[C@@]6(C)CC[C@H](O[C@@H]7O[C@H](C(=O)O)[C@@H](O)[C@H](O[C@@H]8OC[C@@H](O)[C@H](O)[C@H]8O)[C@H]7O[C@@H]7O[C@H](CO)[C@H](O)[C@H](O)[C@H]7O)[C@@](C)(C=O)C6CC[C@@]5(C)[C@]3(C)C[C@H]4O)O[C@H](C)[C@@H]2OC2OC(C)C(OC3OCC(O)C(O)C3O)C(O)C2O)C(O)C(O)C1O (stereo not given in full)
viability (% of control) [1]: 94.8% [at 9.25 µM] | viability, % of control [2]: 106% [at 9.25 µM]

CC(=O)OC1C[C@]2(C)C(O)CC(C)=C[C@H](OC(=O)c3ccc(O)cc3)C2[C@]1(O)C(C)C (stereo not given in full)
Potency [1]: inactive | Potency [2]: 6320 nM (active)

COc1ccc(/C=C/C(=O)O[C@@H]2[C@@H](O)[C@@H](O)[C@H](O[C@H]3[C@@H]4C=CO[C@@H](O[C@@H]5O[C@H](CO)[C@@H](O)[C@H](O)[C@H]5O)[C@@H]4[C@@]4(CO)O[C@@H]34)O[C@H]2C)cc1
Potency [1]: inactive | Potency [2]: inactive

CC(=O)c1[nH]cc(CCC(=O)O)c1CC(=O)O
Potency [1]: 231 nM (active) | Potency [2]: inactive

COc1c(F)cccc1C(=O)N1C[C@@H](C)CC[C@H]1CNc1ccc(Br)cn1
Potency [1]: 9200 nM (active) | Potency [2]: 9200 nM (active)

C=C1C(=O)O[C@@H]2/C=C(\CO)CC/C=C(/C=O)C[C@@H](O)[C@@H]12
Potency [1]: 3660 nM (active) | Potency [2]: 2060 nM (active)

COc1c2c(c(C)c3c1C(=O)OC3)OC1(C)CC(O)C34OC(OC)(CCC3(C)C1C2)OC4(C)CO (stereo not given)
Potency [1]: inactive | Potency [2]: inactive

CCCCC[C@H](O)C=C[C@H]1[C@H](O)CC(=O)[C@H]1CC=CCCCC(=O)O
Potency [1]: 119 nM (active) | Potency [2]: 18.6 nM (active)

CC1CCCC(O)CC(=O)c2c(O)cc(O)cc2CC(=O)O1 (stereo not given)
Potency [1]: 3210 nM (active) | Potency [2]: 2020 nM (active)

CC1=C2C(=O)C=C(CO)[C@@H]2[C@H]2OC(=O)[C@H](C)[C@@H]2[C@@H](O)C1
Potency [1]: inactive | Potency [2]: inactive

Cc1noc(-c2ccc(-c3ccc(C4(C(=O)O)CC4)cc3)cc2)c1NC(=O)O[C@H](C)c1ccccc1
Potency [1]: 16600 nM (active) | Potency [2]: 11800 nM (active)

CN(CCO)C1CCN(c2ccc(Nc3ncc4c5ccnc(F)c5n(C5CCCC5)c4n3)nc2)CC1
Potency [1]: 35.5 nM (active) | Potency [2]: 64.5 nM (active)

NC(=O)C(O[C@@H]1O[C@H](CO[C@@H]2O[C@H](CO)[C@@H](O)[C@H](O)[C@H]2O)[C@@H](O)[C@H](O)[C@H]1O)c1ccccc1 (stereo not given in full)
Potency [1]: inactive | Potency [2]: inactive

CC1(CO)CC2C(O)C(=O)C3(CO)CC3(C)C2C1 (stereo not given)
Potency [1]: inactive | Potency [2]: inactive

CCC(CCO[C@@H]1O[C@H](CO[C@H]2OC[C@](O)(CO)[C@H]2O)[C@@H](O)[C@H](O)[C@H]1O)C(C)(C)O (stereo not given in full)
Potency [1]: inactive | Potency [2]: inactive

CC(C)CN(CC(=O)N(CCCN1CCCC1=O)CC(N)=O)C(=O)CNCCc1ccccc1F
Potency [1]: inactive | Potency [2]: inactive

COC(=O)C1=COC(O[C@@H]2O[C@H](CO)[C@@H](O)[C@H](O)[C@H]2O)C2C(C)C(=O)CC12 (stereo not given in full)
Potency [1]: inactive | Potency [2]: inactive

O=C(Nc1ccc2[nH]ncc2c1)C1CCC1
Potency [1]: inactive | Potency [2]: inactive

C[C@@H]1O[C@@H](O[C@H]2[C@H](O[C@H]3[C@H](O[C@H]4CC[C@@]5(C)C(CC[C@]6(C)C5CC=C5[C@@H]7CC(C)(C)CC(=O)[C@]7(C)CC[C@]56C)[C@@]4(C)CO)O[C@H](C(=O)O)[C@@H](O)[C@@H]3O)O[C@H](CO)[C@H](O)[C@@H]2O)[C@H](O)[C@H](O)[C@H]1O (stereo not given in full)
viability (% of control) [1]: 81.7% [at 9.25 µM] | viability, % of control [2]: 68.7% [at 9.25 µM]

COc1ccc2c(c1)C=C1Cn3c-2c(C2CCCCC2)c2ccc(cc23)C(=O)NS(=O)(=O)N(C)CCOCCN(C)C1=O
Potency [1]: 16400 nM (active) | Potency [2]: 18400 nM (active)
